Screening results (PubChem BioAssay)
Shown are actives, neighbours in structure and some others; about 17% of the full set was active somewhere.
TGFb SMAD3 inh: qHTS for Inhibitors of TGF-b; HepG2 CAGA-GFP TGF-b/SMAD3 reporter, GFP fluorescence, 18 h; TGF-beta stimulated, 500 pg/mL final; Potency, µM (titrated, usually from 46.1 µM), for the others: at the top dose activity, negative = inhibition, hits mostly inhibitors; 410,000 compounds, 1.2% hits; note: % is set by controls: 0 for no effect and ±100 for the full control effect; nearly all actives have a fitted effect of over 65% in size
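Smad-responsive CAGA-GFP expression was quantified in HEPG2 cells exposed to compounds and 500 pg/mL final TGF-beta for 18 h at 37 degrees C; unstimulated wells defined full inhibition.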
TDP1 cell CPT: qHTS for Inhibitors of human tyrosyl-DNA phosphodiesterase 1 (TDP1): qHTS in cells in presence of CPT | chicken DT40 Tdp1-/-;hTDP1 cells + 20 nM CPT, ATP luminescence, 48 h | Potency, µM (highest dose often 46.2 µM), for the others: top-dose activity change, negative = growth inhibition, actives largely listed as inhibitors | 420,000 compounds, 12% hits | AID 686979, 2013; note: % is set by controls: 0 for no effect and ±100 for the full control effect; nearly all actives have a fitted effect of over 55% in size
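Chicken DT40 Tdp1-/- cells complemented with human TDP1, 400 cells/well, exposed to compounds plus 20 nM camptothecin for at least 48 h at 37 C; viability read as ATP content by CellTiter-Glo luminescence.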
DT40 TDP1 no CPT: qHTS for Inhibitors of human tyrosyl-DNA phosphodiesterase 1 (TDP1): qHTS in cells in absence of CPT; DT40 Tdp1-/- hTDP1 cells, no CPT, ATP luminescence, 48 h; Potency, µM (doses to about 46.2 µM), for the others: top-dose activity change, negative = growth inhibition, most hits filed as inhibitors; 420,000 compounds, 15% hits; note: % is set by controls: 0 for no effect and ±100 for the full control effect; nearly all actives have a fitted effect of over 55% in size
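Camptothecin absent (DMSO only). Human TDP1-complemented DT40 knockout cells, 400 cells/well, 37 °C for minimum 48 hr; ATP measured via CellTiter-Glo, 30 min dark incubation, luminescence.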
HT1080-NT tox: qHTS for induction of synthetic lethality in tumor cells producing 2HG: qHTS for the HT-1080-NT fibrosarcoma cell line. AID 686970, 2013. 360,000 compounds, 1.6% hits. Potency, µM (doses to about 46.1 µM), without a hit: at the top dose activity, negative = less viability, actives largely listed as cytotoxic. HT-1080-NT fibrosarcoma viability, CellTiter-Glo ATP luminescence, 48 h;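 note: NT is the 2HG producing partner of a matched IDH1 knockdown line; 0% = DMSO-treated cells and -100% = media-only wells without cells; nearly all actives have a fitted effect of over 55% in size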
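Viability of the 2HG-overproducing fibrosarcoma line after 48 hours of compound exposure at 37 degrees C was determined by luminescence with CellTiter-Glo, and concentration-effect curves were then fitted and categorized.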
HepG2 tox: qHTS for Inhibitors of TGF-b: Cytotox Counterscreen; HepG2 CAGA-GFP viability, ATP luminescence, 18 h; 410,000 compounds, 0.76% hits; AID 588856, 2011; Potency, µM (highest dose often 46.1 µM), for the others: at the top dose activity change, negative = cytotoxicity, actives largely listed as cytotoxic
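HepG2 CAGA-GFP cells (1000/well, DMEM with 1% FBS) received compound, then TGF-beta at 500 pg/mL final, and were incubated 18 hours at 37 degrees C. Viability was read by CellTiter-Glo luminescence. Media-only wells were set as complete cell-killing and DMSO as no toxicity.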
HT1080 IDH1KD tx: qHTS for induction of synthetic lethality in tumor cells producing 2HG: qHTS for the HT-1080-IDH1KD cell line. HT-1080 IDH1 knockdown viability, ATP luminescence, 48 h. Potency, µM (top dose mostly 46.1 µM), without a hit: top-dose activity, negative = toxicity, usual class: cytotoxic. 360,000 compounds, 2% hits. AID 686971, 2013;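 note: 0% = DMSO wells and -100% = cell-free medium wells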
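CellTiter-Glo luminescence after 48 h compound exposure at 37 degrees C of IDH1-knockdown HT-1080 cells in 5% FBS RPMI. %Activity scaled between DMSO wells and cell-free media wells, with curves fitted and assigned curve classes.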
The depositor's hits bear a star; ? = inconclusive; · = not tested or not shown. Calls come from the whole dose curve; as a rule, active = well fitted curve in the direction sought with a large enough effect; inconclusive = small, poorly fitted or top-dose-only effect, or another doubt; inactive = no such curve, though single readings can be large; an effect the other way counts as inactive or inconclusive. Potency is the fitted concentration of half-maximal effect.

SMILES	TGFb SMAD3 inh	TDP1 cell CPT	DT40 TDP1 no CPT	HT1080-NT tox	HepG2 tox	HT1080 IDH1KD tx
CCc1nc2c(OCc3ccccc3C(=O)OC)cccn2c1N(C)C(=O)Nc1ccccc1OC	8.1%	?	?	-7.2%	-11.6%	-29.9%
Oc1ccc2ccccc2c1C=Nc1ccccc1-c1nc2ccccc2[nH]1	?	?	16.4µM*	?	-17.9%	-15.2%
O=C(Nc1cc(Cl)cc(Cl)c1)C(NCCO)c1ccccc1 (stereo not drawn)	-4.3%	-2.0%	?	19.0%	1.7%	-4.8%
Cc1c(C)c2cc3c(C)coc3cc2oc1=O	-2.0%	7.7%	20.2%	1.5%	-8.1%	12.9%
COc1cccc(-c2nc(CS(=O)(=O)CC(=O)NCCc3cc(OC)ccc3OC)c(C)o2)c1	-26.7%	-22.2%	18.4µM*	-24.9%	-22.7%	-19.4%
COc1ccc(CNS(=O)(=O)c2cc(CN3C(=O)c4cccnc4C3=O)ccc2OC)cc1	-4.8%	-5.4%	-0.5%	-1.8%	-1.3%	10.7%
O=CC(=O)c1ccc(Cl)cc1	-28.2%	?	?	·	-29.4%	·
Cc1cccc(OCc2nc(-c3ccccn3)n[nH]2)c1	?	20.6µM*	14.6µM*	-11.4%	-48.2%	-2.6%
CC(Oc1ccc(Cl)cc1Cl)C(=O)Nc1ccncc1 (stereo not drawn)	-9.0%	20.6µM*	9.2µM*	?	-37.8%	?
O=C(Nc1nc(-c2ccccc2)cs1)c1ccc(N2CCOCC2)c([N+](=O)[O-])c1	-15.8%	14.6µM*	8.2µM*	?	-23.7%	?
COc1cccc(NC(=O)c2cc(Cl)nnc2Cl)c1	-10.7%	0.517µM*	8.2µM*	11.6µM*	-30.0%	?
O=c1oc2ccc(Br)cc2cc1-c1nc2c(s1)CCc1ccccc1-2	24.5%	?	-14.6%	·	5.7%	·
COCCN=C1N[C@@H](c2cccc(C(F)(F)F)c2)C(C(=O)OC)=C(C)N1Cc1ccccc1	-19.4%	13µM*	10.3µM*	?	-25.2%	-6.5%
CCC(=O)N[C@H]1C=C[C@H](CC(=O)OC)O[C@@H]1CO	·	2.4%	0.6%	4.1%	·	15.4%
Cc1csc(N/N=C/c2ccc([N+](=O)[O-])cc2)n1	-4.2%	-0.1%	?	?	-4.8%	?
COc1cccc2[nH]c(C(=O)NCc3ccccc3)cc12	21.3%	-5.7%	-21.6%	-16.0%	11.8%	2.4%
Cc1csc(NC(=O)CSc2nc(C(C)C)nc3ccccc23)n1	0.2%	?	11.6µM*	?	-12.4%	-25.1%
O=C(/C=C/N1CCOCC1)c1ccc(-c2ccccc2)cc1	-6.6%	?	20.6µM*	-4.5%	-10.0%	7.1%
COc1ccc(-c2noc(N3CCC(C(=O)Nc4ccc(F)cc4F)CC3)n2)cc1	0.6%	?	-19.0%	0.2%	-13.5%	-1.2%
Cc1ccc(-c2cc(-c3c(C)nn(C)c(=O)c3N)[nH]n2)cc1	-6.1%	16.4µM*	9.2µM*	2.5%	0.6%	2.1%
CN(C)c1ccc(C(=O)OCC(=O)NC2CCCCCC2)cc1	-33.0%	-28.5%	?	5.9%	7.5%	0.3%
COc1cc2c3nnc(-c4ccc(F)cc4)c-3cn(Cc3ccc(F)cc3)c2cc1OC	40.3%	2.31µM*	2.59µM*	-6.9%	-110.9%	?
Cc1ccc(S(=O)(=O)NCCNc2ccc([N+](=O)[O-])cc2C(F)(F)F)cc1	?	?	?	-11.2%	-23.6%	-15.2%
Cc1ccc(NC(=O)Nc2c(C)n(C)n(-c3ccccc3)c2=O)c(Cl)c1	-12.2%	-1.9%	1.5%	·	-9.5%	·
Cc1ccc(-c2csc3ncnc(N4CCN(C)CC4)c23)cc1C	-22.6%	?	11.6µM*	-4.5%	-36.1%	-5.3%
SMILES	TGFb SMAD3 inh	TDP1 cell CPT	DT40 TDP1 no CPT	HT1080-NT tox	HepG2 tox	HT1080 IDH1KD tx
O=C(OC1C2C=CC1C1C(=O)NC21)c1ccccc1 (stereo not drawn)	2.8%	2.2%	-22.8%	0.7%	5.2%	4.4%
COC(=O)c1cccnc1Oc1ccccc1	-3.5%	-5.6%	-0.4%	3.3%	0.1%	9.9%
COc1ccc2c(c1)CCc1cnc(-n3ncc(C(=O)N(C)CC4CCCN(C)C4)c3C)nc1-2 (stereo not drawn)	·	-11.3%	-9.7%	·	·	·
COc1ccc([C@H]2CC(=O)C=C(c3ccc4ccccc4c3)C2)cc1OC	?	?	16.4µM*	9.3%	-10.5%	13.2%
Cc1ccc(OCc2nnc(-c3ccc(Cl)cc3)o2)cc1	-11.0%	2.9%	-1.7%	0.6%	0.9%	-1.1%
O=[N+]([O-])c1ccccc1N/N=C/c1cc2ccccc2nc1Cl	-2.0%	4.11µM*	?	3.7%	0.0%	12.8%
CC(C)N=C(NS(=O)(=O)c1ccc(Br)cc1)c1ccc(Cl)cc1	13.7%	4.2%	6.7%	24.2%	-13.6%	12.5%
O=C(Nc1ccon1)c1ccc(N2CCCCC2)c([N+](=O)[O-])c1	-1.1%	?	?	-0.6%	-58.9%	-3.2%
CCCN(CCC)CC(O)Cn1cc(/C=C/C(=O)c2ccc(C)cc2)c2ccccc21 (stereo not drawn)	?	?	20.6µM*	·	8.91µM*	·
NC1=NC[C@H](Cc2ccc(O)cc2)N1CCc1cccc2ccccc12	23.7%	18.4µM*	14.6µM*	-0.8%	10.9%	1.1%
COCCn1c(SCC(=O)Nc2cccc(F)c2)nc2c(c1=O)SCC2	2.7%	-18.2%	5.3%	-1.4%	0.9%	-2.4%
CC(=O)c1ccc(NC(=O)CSc2nc3nn(-c4ccccc4)c(=O)c-3c3n2CCCCC3)cc1	0.8%	25.9µM*	16.4µM*	-0.1%	-14.3%	-1.0%
Cc1cccc(OCC(=O)N(Cc2ccco2)C2CCS(=O)(=O)C2)c1C (stereo not drawn)	4.8%	-16.6%	?	-1.5%	-2.8%	1.3%
Cc1[nH][nH]c(=O)c1C(c1ccc(-c2ccc(Cl)c(C(=O)O)c2)o1)c1c(C)[nH][nH]c1=O	-9.8%	-12.1%	-9.2%	7.9%	-0.5%	14.2%
Cc1ccc(S(=O)(=O)NCC2NCCc3ccccc32)cc1 (stereo not drawn)	4.6%	-9.1%	23.1µM*	13.1%	7.8%	7.9%
Cn1c(=O)c2c(nc(Oc3ccccc3)n2Cc2c(Cl)cccc2Cl)n(C)c1=O	-8.9%	7.8%	1.6%	·	-6.3%	·
